Laboratory results: PubChem BioAssay (NCI)
About 79,000 compounds went through this panel and 15% of them were active in at least one assay; those are over-represented in the sample as a whole. Activity calls are given as the source filed them. Rule as the data show it: active = growth inhibition above about 70%; inactive = the rest.

Legend:
[1] = NCI Yeast Anticancer Drug Screen. Data for the rad52 strain (AID 147);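 also: 0% = growth of vehicle-treated control cultures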; conditions: S. cerevisiae rad52 mutant growth inhibition, stronger effect = higher value
How it was run: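 DNA repair-defective yeast; compound exposure; growth scored against vehicle controls.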

[2] = NCI Yeast Anticancer Drug Screen. Data for the wt1 strain (AID 149);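 also: 0% = growth of vehicle-treated wt1 cultures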; conditions: S. cerevisiae wt1 strain (SPY 50644) growth inhibition, stronger effect = higher value
How it was run: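 wt1 yeast, compound-treated; % growth inhibition vs vehicle control.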

[3] = NCI Yeast Anticancer Drug Screen. Data for the rad50EPP+ strain (AID 151);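 also: 0% = growth of vehicle-treated control cultures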; conditions: S. cerevisiae rad50 mutant strain, stronger effect = higher value
How it was run: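 rad50EPP+ yeast treated with test compounds. Readout: growth vs vehicle control.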

[4] = NCI Yeast Anticancer Drug Screen. Data for the rad50 strain (AID 155);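 also: 0% = growth of vehicle-only cultures of the same strain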; conditions: S. cerevisiae rad50 strain growth inhibition, stronger effect = higher value
How it was run: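 Genetically altered yeast (DNA repair pathway); compound treatment; growth inhibition vs vehicle ctrl.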

[5] = NCI Yeast Anticancer Drug Screen. Data for the mec2-1 strain (AID 157); conditions: S. cerevisiae mec2-1 strain, stronger effect = higher value
How it was run: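 Growth inhibition is read against vehicle-treated controls after compound exposure of the mec2-1 yeast strain, which is defective in DNA damage repair or cell cycle control.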

[6] = NCI Yeast Anticancer Drug Screen. Data for the rad14 strain (AID 159);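 also: 0% = growth of vehicle-treated control cultures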; conditions: S. cerevisiae rad14 strain growth inhibition, stronger effect = higher value
How it was run: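 Test compounds were applied to a repair-deficient yeast strain. Its growth was then compared with that of cultures given vehicle alone, and inhibition was expressed relative to those controls.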

[7] = NCI Yeast Anticancer Drug Screen. Data for the sgs1 mgt1 strain (AID 161);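 also: 0% = growth of cultures given vehicle only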; conditions: S. cerevisiae sgs1 mgt1 strain, stronger effect = higher value
How it was run: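 Percent growth inhibition was derived by comparing compound-exposed mutant yeast with vehicle-exposed cultures. The strain carries alterations in DNA damage repair.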

[8] = NCI Yeast Anticancer Drug Screen. Data for the CLN2oe strain (AID 163);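 also: 0% = growth of vehicle-only control cultures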; conditions: S. cerevisiae CLN2oe strain, stronger effect = higher value
How it was run: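 Compound-treated yeast; growth vs vehicle ctrl = % inhibition. Genetically altered strain (cell-cycle control).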

[9] = NCI Yeast Anticancer Drug Screen. Data for the cln2 rad14 strain (AID 165);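 also: 0% = growth equal to vehicle treated cultures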; conditions: S. cerevisiae cln2 rad14 strain, stronger effect = higher value
How it was run: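 Growth inhibition, relative to vehicle-treated controls, is the read-out. The test organism is a yeast strain with defined genetic alterations, cln2 rad14.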

[10] = NCI Yeast Anticancer Drug Screen. Data for the bub3 strain (AID 167); conditions: S. cerevisiae bub3 mutant strain, stronger effect = higher value
How it was run: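 Yeast carrying a defined mutation is treated with each compound, and growth is compared with that of vehicle-exposed cells to give inhibition.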

[11] = NCI Yeast Anticancer Drug Screen. Data for the wt2 strain (AID 169);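 also: 0% = growth of vehicle-treated yeast cultures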; conditions: S. cerevisiae wt2 strain growth inhibition, stronger effect = higher value
How it was run: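 Compound exposure of yeast; growth compared with vehicle controls; inhibition reported.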

[12] = NCI Yeast Anticancer Drug Screen. Data for the mlh1 strain (AID 171);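 also: 0% = growth of vehicle-treated control cultures of the same strain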; conditions: S. cerevisiae mlh1 strain growth inhibition, stronger effect = higher value
How it was run: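 Compounds are applied to a genetically altered yeast strain, and its growth is compared with that of vehicle-treated cultures to give percent inhibition.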

[13] = NCI Yeast Anticancer Drug Screen. Data for the sgs1 strain (AID 173);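 also: 0% = growth of vehicle-only control cultures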; conditions: S. cerevisiae sgs1 mutant, stronger effect = higher value
How it was run: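 Compounds applied to genetically altered yeast; growth compared with vehicle-treated cultures to give % inhibition.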

[14] = NCI Yeast Anticancer Drug Screen. Data for the mlh1 rad18 strain (AID 175); conditions: S. cerevisiae mlh1 rad18 strain growth inhibition, stronger effect = higher value
How it was run: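 Cells of a genetically altered yeast strain, deficient in DNA damage repair, were treated with compound. Their growth was then compared with that of vehicle-treated cultures to give inhibition.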

[15] = NCI Yeast Anticancer Drug Screen. Data for the rad18 strain (AID 177); conditions: S. cerevisiae rad18 mutant growth inhibition, stronger effect = higher value
How it was run: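 Compounds are applied to a repair-deficient yeast strain, and growth is compared with that of vehicle-treated cultures to give percent inhibition.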

[16] = at 5.0 µM (retest, dose inferred, filed as 0.5)
[17] = at 50.0 µM (retest, dose inferred, filed as 5.0)

Measured: growth inhibition

Cc1ccc2occ/c(=N\Nc3ccccc3)c2c1
active: [4]; at 50.0 µM 73.8% | [7]; [17] 70% | [7]; at 50.0 µM 82.5% | [10]; [17] 70% | [10]; at 50.0 µM 87.8% | [10]; at 100.0 µM 70%
inactive: [1]; at 1.2 µM -3% | [1]; at 3.7 µM -4% | [1]; at 11.0 µM 8% | [1]; at 33.0 µM 33% | [1]; at 100.0 µM 39% | [2]; at 1.2 µM 2% | [2]; at 3.7 µM -5% | [2]; at 11.0 µM 4% | [2]; at 33.0 µM 11% | [2]; at 100.0 µM 16% | [3]; at 1.2 µM 1% | [3]; at 3.7 µM -3% | [3]; at 11.0 µM 4% | [3]; at 33.0 µM 58% | [3]; at 100.0 µM 55% | [4]; at 1.2 µM 5% | [4]; at 3.7 µM -7% | [4]; [16] -16% | [4]; at 11.0 µM 6% | [4]; at 33.0 µM 57% | [4]; [17] 31% | [4]; at 100.0 µM 58% | [5]; at 1.2 µM -4% | [5]; at 3.7 µM -4% | [5]; [16] -11% | [5]; at 11.0 µM -2% | [5]; at 33.0 µM 17% | [5]; [17] 23% | [5]; at 50.0 µM 52.7% | [5]; at 100.0 µM 24% | [6]; at 1.2 µM -2% | [6]; at 3.7 µM -2% | [6]; at 11.0 µM -4% | [6]; at 33.0 µM 39% | [6]; at 100.0 µM 45% | [7]; [16] -1% | [8]; at 1.2 µM -9% | [8]; at 3.7 µM -7% | [8]; at 11.0 µM 5% | [8]; at 33.0 µM -1% | [8]; at 100.0 µM 12% | [9]; [16] -21% | [9]; [17] -23% | [9]; at 50.0 µM -23.1% | [10]; at 1.2 µM -4% | [10]; at 3.7 µM -4% | [10]; [16] -4% | [10]; at 11.0 µM -4% | [10]; at 33.0 µM 64% | [11]; at 1.2 µM -2% | [11]; at 3.7 µM -4% | [11]; at 11.0 µM 7% | [11]; at 33.0 µM 55% | [11]; at 100.0 µM 57% | [12]; at 1.2 µM -1% | [12]; at 3.7 µM -5% | [12]; at 11.0 µM -1% | [12]; at 33.0 µM 59% | [12]; at 100.0 µM 63% | [13]; at 1.2 µM -1% | [13]; at 3.7 µM -4% | [13]; at 11.0 µM 4% | [13]; at 33.0 µM 53% | [13]; at 100.0 µM 57% | [14]; [16] -5% | [14]; [17] 52% | [14]; at 50.0 µM 68.3% | [15]; at 1.2 µM -2% | [15]; at 3.7 µM -1% | [15]; at 11.0 µM 7% | [15]; at 33.0 µM 62% | [15]; at 100.0 µM 64%

Oc1ccccc1N=Cc1ccc(Cl)cc1
active: [4]; at 100.0 µM 82% | [10]; at 11.0 µM 70% | [10]; at 33.0 µM 78% | [10]; [17] 73% | [10]; at 50.0 µM 71.5% | [10]; at 100.0 µM 81% | [15]; at 100.0 µM 87%
inactive: [1]; at 1.2 µM 5% | [1]; at 3.7 µM 10% | [1]; at 11.0 µM 20% | [1]; at 33.0 µM 29% | [1]; at 100.0 µM 39% | [2]; at 1.2 µM 14% | [2]; at 3.7 µM 12% | [2]; at 11.0 µM 10% | [2]; at 33.0 µM 15% | [2]; at 100.0 µM 17% | [3]; at 1.2 µM 6% | [3]; at 3.7 µM 21% | [3]; at 11.0 µM 35% | [3]; at 33.0 µM 52% | [3]; at 100.0 µM 59% | [4]; at 1.2 µM 9% | [4]; at 3.7 µM 54% | [4]; [16] 16% | [4]; at 11.0 µM 42% | [4]; at 33.0 µM 59% | [4]; [17] 26% | [4]; at 50.0 µM 32% | [5]; at 1.2 µM 17% | [5]; at 3.7 µM 16% | [5]; [16] -23% | [5]; at 11.0 µM 18% | [5]; at 33.0 µM 22% | [5]; [17] 24% | [5]; at 50.0 µM 29.1% | [5]; at 100.0 µM 40% | [6]; at 1.2 µM 5% | [6]; at 3.7 µM 5% | [6]; at 11.0 µM 11% | [6]; at 33.0 µM 20% | [6]; at 100.0 µM 34% | [7]; [16] 20% | [7]; [17] 24% | [7]; at 50.0 µM 25.6% | [8]; at 1.2 µM -4% | [8]; at 3.7 µM -2% | [8]; at 11.0 µM -1% | [8]; at 33.0 µM 1% | [8]; at 100.0 µM 9% | [9]; [16] 2% | [9]; [17] 14% | [9]; at 50.0 µM -9.8% | [10]; at 1.2 µM 33% | [10]; at 3.7 µM 55% | [10]; [16] 56% | [11]; at 1.2 µM 14% | [11]; at 3.7 µM 16% | [11]; at 11.0 µM 4% | [11]; at 33.0 µM 8% | [11]; at 100.0 µM 13% | [12]; at 1.2 µM 12% | [12]; at 3.7 µM 10% | [12]; at 11.0 µM 11% | [12]; at 33.0 µM 18% | [12]; at 100.0 µM 27% | [13]; at 1.2 µM 17% | [13]; at 3.7 µM 13% | [13]; at 11.0 µM 19% | [13]; at 33.0 µM 23% | [13]; at 100.0 µM 29% | [14]; [16] 41% | [14]; [17] 53% | [14]; at 50.0 µM 60.5% | [15]; at 1.2 µM 17% | [15]; at 3.7 µM 30% | [15]; at 11.0 µM 43% | [15]; at 33.0 µM 64%
